Test results reported in PubChem BioAssay (NCATS).
Records with an inconclusive call do not appear. Activity calls are given as the source filed them. Calls come from the whole dose curve; as a rule, active = well fitted curve in the direction sought with a large enough effect; inconclusive = small, poorly fitted or top-dose-only effect, or another doubt; inactive = no such curve, though single readings can be large; an effect the other way counts as inactive or inconclusive.

What was measured:
[1] = Quantitative High-Throughput drug screen in 47 multiple myeloma cell lines against the NCATS MIPE library collection: LP1_DSMZ cell viability assay (AID 1918982); note: nearly all actives have a fitted effect of over 35% in size; note: potency is the fitted concentration of half-maximal effect
In short: (§1)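 ATP-based luminescence (CellTiter-Glo, 5 min RT incubation) quantified surviving cells following two days' treatment with MIPE 4.0 agents at 37 °C, 5% CO2.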

[2] = Quantitative High-Throughput drug screen in 47 multiple myeloma cell lines against the NCATS MIPE library collection: KMS28PE_JCRB cell viability assay (AID 1918983); note: nearly all actives have a fitted effect of over 35% in size; note: potency is the fitted concentration of half-maximal effect
In short: as §1

[3] = Quantitative High-Throughput drug screen in 47 multiple myeloma cell lines against the NCATS MIPE library collection: KMS34_JCRB cell viability assay (AID 1918985); note: nearly all actives have a fitted effect of over 40% in size; note: potency is the fitted concentration of half-maximal effect
In short: as §1

[4] = Quantitative High-Throughput drug screen in 47 multiple myeloma cell lines against the NCATS MIPE library collection: XG6_PLB cell viability assay (AID 1919865); note: nearly all actives have a fitted effect of over 40% in size; note: potency is the fitted concentration of half-maximal effect
In short: as §1

[5] = Quantitative High-Throughput drug screen in 47 multiple myeloma cell lines against the NCATS MIPE library collection: XG1_PLB cell viability assay (AID 1919866); note: nearly all actives have a fitted effect of over 35% in size; note: potency is the fitted concentration of half-maximal effect
In short: as §1

[6] = Quantitative High-Throughput drug screen in 47 multiple myeloma cell lines against the NCATS MIPE library collection: VP6_DJ cell viability assay (AID 1919867); note: nearly all actives have a fitted effect of over 40% in size; note: potency is the fitted concentration of half-maximal effect
In short: as §1

[7] = Quantitative High-Throughput drug screen in 47 multiple myeloma cell lines against the NCATS MIPE library collection: UTMC2_PLB cell viability assay (AID 1919868); conditions: CellTiter-Glo ATP luminescence, 48 h; viability (% of DMSO control): at 45.8 µM (top of the series); note: nearly all actives have a fitted effect of over 55% in size
In short: as §1

[8] = Quantitative High-Throughput drug screen in 47 multiple myeloma cell lines against the NCATS MIPE library collection: PE2_PLB cell viability assay (AID 1919869); note: nearly all actives have a fitted effect of over 35% in size; note: potency is the fitted concentration of half-maximal effect
In short: as §1

[9] = Quantitative High-Throughput drug screen in 47 multiple myeloma cell lines against the NCATS MIPE library collection: PCM6_Riken cell viability assay (AID 1919870); note: nearly all actives have a fitted effect of over 30% in size; note: potency is the fitted concentration of half-maximal effect
In short: as §1

[10] = Quantitative High-Throughput drug screen in 47 multiple myeloma cell lines against the NCATS MIPE library collection: RPMI8226_ATCC cell viability assay (AID 1919871); note: nearly all actives have a fitted effect of over 30% in size; note: potency is the fitted concentration of half-maximal effect
In short: as §1

[11] = Quantitative High-Throughput drug screen in 47 multiple myeloma cell lines against the NCATS MIPE library collection: KMS11_JCRBsus cell viability assay (AID 1919873); note: nearly all actives have a fitted effect of over 50% in size; note: potency is the fitted concentration of half-maximal effect
In short: as §1

[12] = Quantitative High-Throughput drug screen in 47 multiple myeloma cell lines against the NCATS MIPE library collection: SKMM1_PLB cell viability assay (AID 1919863); conditions: SKMM1 myeloma viability, CellTiter-Glo ATP, 48 h; viability: active compounds read low; note: nearly all actives have a fitted effect of over 35% in size; note: potency is the fitted concentration of half-maximal effect
In short: as §1

[13] = Quantitative High-Throughput drug screen in 47 multiple myeloma cell lines against the NCATS MIPE library collection: OPM2_DSMZ cell viability assay (AID 1919872); note: nearly all actives have a fitted effect of over 30% in size
In short: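 Myeloma cells (500 per well) were exposed to MIPE 4.0 compounds by pin transfer and incubated 48 hours at 37C, 5% CO2. Viability was read as ATP by CellTiter-Glo luminescence, normalised to DMSO (100%) and media-only (0%) wells.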

[14] = Quantitative High-Throughput drug screen in 47 multiple myeloma cell lines against the NCATS MIPE library collection: U266_ATCC cell viability assay (AID 1919864); note: nearly all actives have a fitted effect of over 35% in size; note: potency is the fitted concentration of half-maximal effect
In short: as §1

[15] = Quantitative High-Throughput drug screen in 47 multiple myeloma cell lines against the NCATS MIPE library collection: OCIMY7_PLB cell viability assay (AID 1918987); note: nearly all actives have a fitted effect of over 65% in size; note: potency is the fitted concentration of half-maximal effect
In short: as §1

[16] = Quantitative High-Throughput drug screen in 47 multiple myeloma cell lines against the NCATS MIPE library collection: OPM1_PLB cell viability assay (AID 1918989); note: nearly all actives have a fitted effect of over 40% in size; note: potency is the fitted concentration of half-maximal effect
In short: as §1

[17] = Quantitative High-Throughput drug screen in 47 multiple myeloma cell lines against the NCATS MIPE library collection: L363_DSMZ cell viability assay (AID 1918984); note: nearly all actives have a fitted effect of over 40% in size; note: potency is the fitted concentration of half-maximal effect
In short: as §1

[18] = Quantitative High-Throughput drug screen in 47 multiple myeloma cell lines against the NCATS MIPE library collection: KMS28BM_JCRB cell viability assay (AID 1919874); note: nearly all actives have a fitted effect of over 35% in size; note: potency is the fitted concentration of half-maximal effect
In short: as §1

[19] = Quantitative High-Throughput drug screen in 47 multiple myeloma cell lines against the NCATS MIPE library collection: OCIMY5_PLB cell viability assay (AID 1918988); note: potency is the fitted concentration of half-maximal effect; nearly all actives have a fitted effect of over 65% in size
In short: as §1

[20] = KB-8-5-11 P-gp reporter qHTS against the NCATS DSHEA and TCM libraries (AID 1919977); note: 0% is about no effect
In short: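 CellTiter-Glo luminescence measured viability after ~72 h exposure (37C, 5% CO2) of KB-8-5-11 cervical adenocarcinoma cells overexpressing P-gp. Colchicine was omitted during assay. Substances were tested as titrations.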

CC=C(C)C(=O)N[C@@H](c1ccccc1)[C@@H](O)C(=O)O[C@H]1C[C@@]2(O)[C@@H](OC(=O)c3ccccc3)[C@@H]3[C@]4(OC(C)=O)CO[C@@H]4C[C@H](O)[C@@]3(C)C(=O)[C@H](OC(C)=O)C(=C1C)C2(C)C
inactive: Potency [1] | Potency [2] | Potency [3] | Potency [4] | Potency [5] | Potency [6] | Potency [7] | Potency [8] | Potency [9] | Potency [10] | Potency [11]

C[C@]12CC[C@H](O)CC1=CC[C@H]1[C@H]3CCC(=O)[C@@]3(C)CC[C@@H]12
active: Potency [5] 7.43 µM | Potency [9] 16.6 µM | Potency [11] 23.5 µM
inactive: Potency [1] | Potency [2] | Potency [3] | viability [12] 106% | Potency [8] | Potency [13]

O=[N+]([O-])c1ncc[nH]1
active: Potency [2] 0.105 µM
inactive: Potency [1] | Potency [14] | Potency [5] | Potency [8] | Potency [10] | Potency [13]

CC(C)(C)c1cc(C=C(C#N)C#N)cc(Br)c1O
active: Potency [1] 23.5 µM | Potency [2] 23.5 µM | Potency [15] 4.69 µM | Potency [16] 9.35 µM | Potency [14] 26.4 µM | Potency [4] 14.8 µM | Potency [5] 11.8 µM | Potency [6] 11.8 µM | Potency [8] 5.26 µM | Potency [9] 18.7 µM

CN(C)NC(=O)CCC(=O)O
inactive: Potency [1] | Potency [17] | Potency [3] | Potency [16] | Potency [10] | Potency [13] | Potency [11]
active: Potency [5] 26.4 µM | Potency [6] 16.6 µM | Potency [9] 20.9 µM

NC1=NC(=O)N2CC12 (stereo not drawn)
active: Potency [17] 9.35 µM | Potency [15] 20.9 µM | Potency [4] 9.35 µM | Potency [5] 11.8 µM | Potency [6] 14.8 µM | Potency [8] 13.2 µM | Potency [9] 8.33 µM
inactive: Potency [1] | Potency [3] | Potency [13] | Potency [11] | Potency [18]

O=C(Oc1ccc([N+](=O)[O-])cc1)N1CCN(Cc2cccc(Oc3ccccc3)c2)CC1
inactive: Potency [1] | Potency [2] | Potency [3] | Potency [16] | Potency [8] | Potency [10] | Potency [13]
active: Potency [14] 14.8 µM | Potency [4] 23.5 µM | Potency [5] 20.9 µM

CCCN1CCO[C@@H]2c3cc(O)ccc3OC[C@@H]21
inactive: Potency [2] | Potency [16] | Potency [14] | Potency [5] | Potency [8] | Potency [9] | Potency [10] | Potency [13] | Potency [11]
active: Potency [1] 20.9 µM | Potency [19] 18.7 µM

COC(=O)[C@@H](N)CCCN=C(N)N[N+](=O)[O-]
inactive: Potency [1] | Potency [2] | Potency [3] | Potency [14] | Potency [4] | Potency [5] | Potency [8] | Potency [10] | Potency [13] | Potency [11] | Potency [18]

CCOC(=O)c1cncn1[C@H](C)c1ccccc1
active: Potency [12] 7.43 µM
inactive: Potency [1] | Potency [15] | Potency [14] | Potency [4] | Potency [5] | Potency [6] | Potency [8] | Potency [9] | Potency [10] | Potency [13] | Potency [18]

C[C@](O)(COc1ccc(C#N)cc1)C(=O)Nc1ccc(C#N)c(C(F)(F)F)c1
inactive: Potency [1] | Potency [3] | Potency [14] | Potency [13]
active: Potency [15] 26.4 µM | Potency [8] 18.7 µM

CC(N[C@H]1C[C@H]1c1ccccc1)c1ccc2c(c1)OCCO2 (stereo partly drawn)
inactive: Potency [1] | Potency [16] | Potency [4] | Potency [5] | Potency [8] | Potency [10] | Potency [13] | Potency [11] | Potency [18]
active: Potency [2] 0.469 µM | Potency [14] 14.8 µM

COC1=CC(C)=C[C@@H](C)[C@@H](O)[C@@H](C)CC(C)=CC=C[C@H](OC)[C@H]([C@@H](C)[C@@H](O)[C@H](C)[C@@]2(O)C[C@@H](O)[C@H](C)[C@@H](C(C)C)O2)OC1=O
active: Potency [1] 0.0021 µM | Potency [2] 14.8 µM | Potency [3] 0.003 µM | Potency [16] 0.0235 µM | Potency [4] 0.001 µM | Potency [8] 0.0118 µM | Potency [9] 9.35 µM | Potency [11] 0.0019 µM | Potency [18] 20.9 µM

CC[C@@H](C(N)=O)N1CCCC1=O
inactive: Potency [1] | Potency [14] | Potency [9] | Potency [10] | Potency [13] | Potency [11] | Potency [18]
active: Potency [16] 26.4 µM | Potency [5] 23.5 µM

CC(O)=C(C#N)C(=O)Nc1cc(Br)ccc1Br
inactive: Potency [1] | Potency [4] | Potency [5] | Potency [13]
active: Potency [2] 14.8 µM | Potency [19] 1.66 µM | Potency [12] 20.9 µM | Potency [6] 2.96 µM | Potency [9] 1.32 µM | Potency [10] 11.8 µM

C#C[C@]1(O)C=C[C@@H]2[C@@H]3CCC4=CC(=O)CC[C@@H]4[C@H]3CC[C@@]21CC
inactive: Potency [1] | Potency [2] | Potency [3] | viability [12] 126% | Potency [9] | Potency [10] | Potency [13] | Potency [18]

C=C[C@@H]1CN2CCC1C[C@H]2[C@H](O)c1ccnc2ccccc12 (stereo partly drawn)
active: Potency [1] 10.5 µM | Potency [2] 14.8 µM | Potency [16] 16.6 µM | Potency [14] 20.9 µM | Potency [5] 16.6 µM | Potency [6] 26.4 µM | Potency [8] 20.9 µM | Potency [9] 14.8 µM | Potency [10] 18.7 µM

Cc1nc(-c2ccc(-c3ccc(C(=O)N4CCc5cc6c(cc54)C4(CCN(C)CC4)CO6)cc3)c(C)c2)no1
inactive: Potency [1]

O=C(O)c1ccccc1O
inactive: outcome [20]

CC1=C(C/C=C(\C)CCC[C@H](C)CCC[C@H](C)CCCC(C)C)C(=O)c2ccccc2C1=O
inactive: outcome [20]
